According to ChEMBL document CHEMBL4513149, “CO-ADD screening of MMV (CH) - MMV compounds” (2021):
Measured potencies and affinities stand elsewhere.

Key:
Staphylococcus aureus = conditions: Concentration 20 uM; ASSAY_TEST Inhibition of Bacterial Growth; detection method Absorption (OD600); MEDIA CAMHB; plate type 384well; NBS; CORNING #3640; time 18 hr
Escherichia coli = conditions: Concentration 20 uM; ASSAY_TEST Inhibition of Bacterial Growth; detection method Absorption (OD600); MEDIA CAMHB; plate type 384well; NBS; CORNING #3640; time 18 hr

**Q.** What does the source list for `CNC(=O)C1Cc2ccccc2N1C(=O)Cc1ccc(F)cc1` (stereo not drawn)?
**A.** Inhibition (Staphylococcus aureus): 16.81%; Inhibition (Escherichia coli): 5.31%

**Q.** For `Cl.c1ccc(C[C@@H]2CN(c3nccc(Oc4ccc(-n5ccnc5)cc4)n3)CCN2)cc1`, which Inhibition (Staphylococcus aureus) is on record?
**A.** 21.29%

**Q.** What about the Inhibition (Escherichia coli) of the same compound?
**A.** 8.76%

**Q.** Which results are given for `c1ccc(Oc2ccc(-c3cc(N4CCOCC4)[nH]n3)cc2)cc1`?
**A.** Inhibition (Staphylococcus aureus): 17.8%; Inhibition (Escherichia coli): 4.28%

**Q.** What does the source list for `CNC1C(OC2C(OC3C(O)C(O)C(NC(=N)N)C(O)C3NC(=N)N)OC(C)C2(O)C=O)OC(CO)C(O)C1O.CNC1C(OC2C(OC3C(O)C(O)C(NC(=N)N)C(O)C3NC(=N)N)OC(C)C2(O)C=O)OC(CO)C(O)C1O.O=S(=O)(O)O.O=S(=O)(O)O.O=S(=O)(O)O` (stereo not drawn)?
**A.** Inhibition (Staphylococcus aureus): 2.48%; Inhibition (Escherichia coli): 8.5%

**Q.** What does the source list for `COc1ccc(C2(C(=O)Nc3ccc(Br)cc3)CCCC2)cc1`?
**A.** Inhibition (Staphylococcus aureus): 18.94%; Inhibition (Escherichia coli): 6.87%

**Q.** What does the source list for `Cc1cccc(Cn2ccc(NC(=O)c3ccc4c(c3)OCO4)n2)c1`?
**A.** Inhibition (Staphylococcus aureus): 18.14%; Inhibition (Escherichia coli): 6.79%

**Q.** `Cc1cc(OCC(=O)NCc2ccccc2)c2cc(Br)ccc2n1` was tested. Which Inhibition (Staphylococcus aureus) did it give?
**A.** 11.48%

**Q.** What about the Inhibition (Escherichia coli) of the same compound?
**A.** 7.85%

**Q.** What does the source list for `NC(=O)c1cc(Br)ccc1OCCOc1ccccc1`?
**A.** Inhibition (Staphylococcus aureus): 12.29%; Inhibition (Escherichia coli): -2.13%

**Q.** Which results are given for `c1ccc(Oc2ccc(-c3cncc(-c4ccc5[nH]ccc5c4)n3)cc2)cc1`?
**A.** Inhibition (Staphylococcus aureus): 11.46%; Inhibition (Escherichia coli): 11.21%
